Test results taken from the supplement of paper PMC6897291.
Where a name gives a salt, the structure may show the parent alone.

What follows are compounds tested on U-2932 (assay: growth inhibition by drug plus 177Lu-lilotomab satetraxetan (1 - RLU/untreated control) (fraction); higher = stronger inhibition). Conditions: 1000 nM; time (day): 5; 177Lu-lilotomab satetraxetan 1 ug/ml.
Method in brief: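 RIVA or U-2932 cells, untreated or pretreated 18 h with a radiolabelled anti-CD37 antibody conjugate (~600 MBq/mg; 0.5 µg/ml RIVA, 1 µg/ml U-2932), were washed and seeded at 3,000 cells/well on plates pre-printed with the Selleck Cambridge Cancer Compound library. Doses were 10/100 nM (RIVA) or 10/1,000 nM (U-2932). RealTime-Glo luminescence was read daily from day 3 after 1 h at 37°C. Growth inhibition is 1 − RLU/mean of 48 untreated no-drug wells per plate.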

Structure (SMILES) | growth inhibition by drug plus 177Lu-lilotomab satetraxetan
Nc1nc2[nH]cc(CCc3ccc(C(=O)N[C@@H](CCC(=O)O)C(=O)O)cc3)c2c(=O)[nH]1 [Pemetrexed] | 0.97
COc1cc2nccc(Oc3ccc(NC(=O)Nc4cc(C)on4)c(Cl)c3)c2cc1OC [Tivozanib (AV-951)] | 0.26
CCC(=O)N1CCN(c2ccc(-n3c(=O)ccc4cnc5ccc(-c6cnc7ccccc7c6)cc5c43)cc2C(F)(F)F)CC1 [Torin 1] | 0.875
COc1cccc2c1C(=O)c1c(O)c3c(c(O)c1C2=O)C[C@@](O)(C(=O)CO)C[C@@H]3O[C@H]1C[C@H](N)[C@@H](O)[C@H](C)O1 [Epirubicin Hydrochloride] | 0.982
Clc1ccc(Nc2nnc(Cc3ccncc3)c3ccccc23)cc1 [Vatalanib dihydrochloride (PTK787)] | -0.00359
COc1cc2nccc(Oc3ccc(NC(=O)C4(C(=O)Nc5ccc(F)cc5)CC4)cc3)c2cc1OC [XL-184 free base (Cabozantinib)] | 0.224
C[C@@H](O[C@H]1OCCN(Cc2n[nH]c(=O)[nH]2)[C@H]1c1ccc(F)cc1)c1cc(C(F)(F)F)cc(C(F)(F)F)c1 [Aprepitant (MK-0869)] | 0.0779
COc1cc2c(cc1O)CC[C@@H]1[C@@H]2CC[C@]2(C)[C@@H](O)CC[C@@H]12 [2-Methoxyestradiol] | 0.783
CNCc1ccc(-c2[nH]c3cc(F)cc4c3c2CCNC4=O)cc1 | 0.124
CC[C@@]1(O)C(=O)OCc2c1cc1n(c2=O)Cc2cc3c(CN(C)C)c(O)ccc3nc2-1 [Topotecan HCl] | 0.983
Nc1cc(C(F)(F)F)c(-c2cc(N3CCOCC3)nc(N3CCOCC3)n2)cn1 | 0.403
CC(C)(C)c1ccc(S(=O)(=O)/C=C/C#N)cc1 | 0.534
C[C@]1(c2nc3c(C(N)=O)cccc3[nH]2)CCCN1 [ABT-888 (Veliparib)] | 0.019
Cc1ccc(NC(=O)c2ccc(CN3CC[C@H](N(C)C)C3)c(C(F)(F)F)c2)cc1Nc1nccc(-c2cncnc2)n1 [Bafetinib (INNO-406)] | 0.0531
C[C@]12CC[C@@H]3c4ccc(O)cc4CC[C@H]3[C@@H]1CCC2=O [Estrone] | 0.0954
O=C(c1ccc(OCCN2CCCCC2)cc1)c1c(-c2ccc(O)cc2)sc2cc(O)ccc12 [Evista (Raloxifene Hydrochloride)] | -0.0473
CCN(CC)CCNC(=O)c1c(C)[nH]c(/C=C2\C(=O)Nc3ccc(F)cc32)c1C [Sunitinib Malate (Sutent)] | -0.0458
CCOc1ccc(Nc2nc(-c3c(C)nc4ccccn34)cs2)cc1 | 0.983
C=CC(=O)N1CCC[C@@H](n2nc(-c3ccc(Oc4ccccc4)cc3)c3c(N)ncnc32)C1 | 0.791

Structure (SMILES) | growth inhibition by drug plus 177Lu-lilotomab satetraxetan
CS(=O)(=O)c1cccc(CNc2nc(Nc3ccc4c(c3)CCC(=O)N4)ncc2C(F)(F)F)c1 | 0.144
CC(NC(=O)c1ccccc1/N=C/c1c(O)ccc2ccccc12)c1ccccc1 (stereo not drawn) [Sirtinol] | 0.0917
CN(Cc1cnc2nc(N)nc(N)c2n1)c1ccc(C(=O)N[C@@H](CCC(=O)O)C(=O)O)cc1 [Abitrexate (Methotrexate)] | 0.957
OCCn1cc(-c2cnc3nnn(Cc4ccc5ncccc5c4)c3n2)cn1 | 0.0788
COc1cc(Nc2ncc(F)c(Nc3ccc4c(n3)NC(=O)C(C)(C)O4)n2)cc(OC)c1OC [R406(free base)] | 0.096
COc1cccc2c1C(=O)c1c(O)c3c(c(O)c1C2=O)C[C@@](O)(C(=O)CO)C[C@@H]3O[C@H]1C[C@H](N)[C@H](O)[C@H](C)O1 [Doxorubicin (Adriamycin)] | 0.989
CN(NC(=O)CC(=O)NN(C)C(=S)c1ccccc1)C(=S)c1ccccc1 [Elesclomol] | 0.984
CN(C)CCOc1ccc(/C(=C(/CCCl)c2ccccc2)c2ccccc2)cc1 [Toremifene Citrate (Fareston, Acapodene)] | 0.163
CN1CCN(CCOc2cc(OC3CCOCC3)c3c(Nc4c(Cl)ccc5c4OCO5)ncnc3c2)CC1 [Saracatinib (AZD0530)] | -0.0137
CC(C)C[C@H](NC(=O)[C@H](Cc1ccccc1)NC(=O)c1cnccn1)B(O)O [Bortezomib (Velcade)] | 0.986
Cn1cncc1[C@@](N)(c1ccc(Cl)cc1)c1ccc2c(c1)c(-c1cccc(Cl)c1)cc(=O)n2C [Tipifarnib (Zarnestra)] | 0.847
COC(=O)c1ccc2c(C(=Nc3ccc(N(C)C(=O)CN4CCN(C)CC4)cc3)c3ccccc3)c(O)[nH]c2c1 [BIBF1120 (Vargatef)] | -0.0418
CC[C@@H]1/C=C(\C)C[C@H](C)C[C@H](OC)[C@H]2O[C@@](O)(C(=O)C(=O)N3CCCC[C@H]3C(=O)O[C@H](/C(C)=C/[C@@H]3CC[C@H](Cl)[C@H](OC)C3)[C@H](C)[C@@H](O)CC1=O)[C@H](C)C[C@@H]2OC [Pimecrolimus] | 0.373
CN(C)CCOc1ccc(-c2nc(-c3ccncc3)c(-c3ccc4c(c3)CC/C4=N\O)[nH]2)cc1 | 0.0638
COc1ccc(CCN2CCN(CCCc3ccccc3)CC2)cc1OC | 0.0376
CNC(=O)c1cc(Oc2ccc(NC(=O)Nc3cc(C(C)(C)C)nn3-c3ccc4ncccc4c3)c(F)c2)ccn1 [DCC-2036 (Rebastinib)] | 0.208
CCC(C)(C)C(=O)O[C@H]1C[C@@H](C)C=C2C=C[C@H](C)[C@H](CC[C@@H]3C[C@@H](O)CC(=O)O3)[C@H]21 [Simvastatin (Zocor)] | -0.0188
CCc1ccc(CCOc2ccc(CC3SC(=O)NC3=O)cc2)nc1 (stereo not drawn) [Pioglitazone (Actos)] | 0.0194
O=C(O)C(Cc1c[nH]c2ccccc12)N1C(=O)c2ccccc2C1=O (stereo not drawn) | -0.0646
